Test results taken from PubChem BioAssay AID892 (National Center for Advancing Translational Sciences (NCATS), 2007).
Out of some 75,000 compounds screened, about 20 (0.03%) were called active. Calls come from the whole dose curve; as a rule, active = well fitted inhibition curve with a large enough effect; inconclusive = small, poorly fitted or top-dose-only effect; inactive = no such curve, though single readings can be large or run the other way. Only a sample is shown. Square brackets hold non-standard residues; d marks the D form. Peptide text beside a SMILES is read from it. ξ: configuration not given here. ξV = CC(C)C(N)C(=O)O

biological target: Breast cancer type 1 susceptibility protein (Homo sapiens) (UniProt P38398); test: qHTS Assay for Inhibitors of BRCT-Phosphoprotein Interaction (Red Fluorophore); conditions: BRCT-phosphopeptide binding, red fluorescence polarization; series mostly up to 76.9 µM
Sequence (P38398 whole entry, looked up): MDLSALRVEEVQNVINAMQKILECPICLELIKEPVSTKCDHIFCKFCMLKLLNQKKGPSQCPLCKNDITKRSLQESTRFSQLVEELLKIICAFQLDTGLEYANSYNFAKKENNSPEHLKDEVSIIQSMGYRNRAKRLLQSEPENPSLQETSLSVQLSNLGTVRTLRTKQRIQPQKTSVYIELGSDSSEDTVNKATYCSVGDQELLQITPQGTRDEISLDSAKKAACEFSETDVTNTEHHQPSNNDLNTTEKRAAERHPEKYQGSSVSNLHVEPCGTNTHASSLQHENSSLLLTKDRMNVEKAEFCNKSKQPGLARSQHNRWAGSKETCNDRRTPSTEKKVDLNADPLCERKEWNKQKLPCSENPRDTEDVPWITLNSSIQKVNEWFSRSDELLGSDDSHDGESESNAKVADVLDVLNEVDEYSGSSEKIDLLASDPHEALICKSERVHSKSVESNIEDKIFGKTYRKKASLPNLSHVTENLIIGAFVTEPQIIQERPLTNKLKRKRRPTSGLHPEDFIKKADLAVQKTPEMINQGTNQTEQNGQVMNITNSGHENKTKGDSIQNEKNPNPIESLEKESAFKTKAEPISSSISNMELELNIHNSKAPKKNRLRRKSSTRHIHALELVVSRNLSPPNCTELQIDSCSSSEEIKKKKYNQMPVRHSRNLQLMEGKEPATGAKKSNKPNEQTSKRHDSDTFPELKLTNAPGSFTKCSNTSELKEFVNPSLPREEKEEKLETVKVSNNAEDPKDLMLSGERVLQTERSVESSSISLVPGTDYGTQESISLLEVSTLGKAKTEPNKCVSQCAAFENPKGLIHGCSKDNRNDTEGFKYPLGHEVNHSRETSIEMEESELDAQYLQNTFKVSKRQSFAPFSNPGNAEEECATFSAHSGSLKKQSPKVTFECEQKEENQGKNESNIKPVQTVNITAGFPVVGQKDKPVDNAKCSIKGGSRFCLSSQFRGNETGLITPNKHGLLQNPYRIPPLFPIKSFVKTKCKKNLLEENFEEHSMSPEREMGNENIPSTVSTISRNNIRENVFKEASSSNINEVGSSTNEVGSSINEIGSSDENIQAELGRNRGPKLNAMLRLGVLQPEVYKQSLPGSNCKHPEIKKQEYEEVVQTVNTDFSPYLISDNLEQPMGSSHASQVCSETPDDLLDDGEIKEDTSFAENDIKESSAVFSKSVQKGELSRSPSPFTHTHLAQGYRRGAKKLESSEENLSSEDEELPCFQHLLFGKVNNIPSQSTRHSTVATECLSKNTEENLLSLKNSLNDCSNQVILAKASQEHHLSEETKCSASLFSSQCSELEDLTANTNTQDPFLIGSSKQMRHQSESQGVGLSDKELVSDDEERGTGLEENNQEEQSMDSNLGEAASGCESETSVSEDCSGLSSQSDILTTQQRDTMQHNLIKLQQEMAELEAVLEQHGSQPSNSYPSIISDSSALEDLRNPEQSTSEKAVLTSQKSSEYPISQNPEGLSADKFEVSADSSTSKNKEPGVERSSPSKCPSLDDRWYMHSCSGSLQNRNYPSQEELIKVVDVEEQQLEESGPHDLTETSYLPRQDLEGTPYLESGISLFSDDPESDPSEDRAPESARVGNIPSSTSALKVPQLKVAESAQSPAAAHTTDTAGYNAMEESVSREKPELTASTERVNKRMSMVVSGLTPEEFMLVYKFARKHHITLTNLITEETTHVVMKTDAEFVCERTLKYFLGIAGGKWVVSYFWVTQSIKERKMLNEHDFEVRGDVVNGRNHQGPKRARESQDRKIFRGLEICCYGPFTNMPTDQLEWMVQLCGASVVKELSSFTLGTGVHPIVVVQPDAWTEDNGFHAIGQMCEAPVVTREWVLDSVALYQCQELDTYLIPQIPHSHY
Experimental: NIH Molecular Libraries Screening Centers Network [MLSCN]
NIH Chemical Genomics Center [NCGC]
PI Name: Natarajan, Amarnath; University of Texas
A complex of BRCT (C-terminal portion of BRCA1, MW ~35 kDa, His-tagged) and fluorescently labeled pBACH1 phosphorylated 10 aa peptide fragment of BACH1, a helicase implicated in DNA repair, is incubated with library members. Inhibitors of BRCT-pBACH1 binding are detected by a decrease in the fluorescence polarization (FP) of the fluorophore. In order to minimize the effect of fluorescence artifacts and to increase the overall robustness of the screen, the compound library members were incubated in separate reactions with rhodamine-labeled probe-protein complexes. Protein and labeled probes were supplied by Dr. Amarnath Natarajan, Department of Pharmacology and Toxicology, University of Texas Medical Branch Galveston, TX.
Assay Buffer: 16mM Na2HPO4, 4 mM NaH2PO4, 150 mM NaCl, 1 mM EDTA, 1 mM DTT, 0.02% NaN3, and 0.01% Tween 20 at pH 7.3.
Assay Controls: 100 nM TAMRA labeled decapeptide dispensed into columns 3 and 4 to generate negative control (full inhibition of
binding, -100 % activity). 100 nM labeled decapeptide/100 nM protein in columns 1, 2, 5 - 48. Titration of unlabeled decapeptide control (from 10 mM, then 1:2 dilution in duplicate) pin-transferred to column 2, rows 1 to 16. Column 1 is neutral.
Three uL of reagents were dispensed to 1536-well Greiner black solid-bottom plates. Compounds and controls (23 nL) were transferred via Kalypsys PinTool. The plates were incubated for 12 min at room temperature, and then read on ViewLux (Perkin-Elmer) High-throughput CCD imager using BODIPY for the rhodamine-labeled decapeptide probe polarization filter sets. During dispense, reagent bottles were kept submerged into 4 deg C water bath and all liquid lines were covered with aluminum foil to minimize probe and protein degradation. All screening operations were performed on a Kalypsys robotic system (Kalypsys, Inc., San Diego, CA) containing one RX-130 and two RX-90 anthropomorphic robotic arms. The timing and order of assay plates passing through the screening system were adjusted such that each compound library plate was assayed against the fluorescein- and rhodamine-labeled assay systems at immediately adjacent time points.
% is set by controls: 0 for no effect and ±100 for the full control effect.

Question: Which activity change, negative = inhibition does the source give for CCS(=O)(=O)N1CCN(C(=O)c2cccs2)CC1 here?
Answer: inactive

Question: With Cc1nc2cnc(Nc3ccccc3)nc2n(Cc2ccc(F)cc2)c1=O as the molecule, how does the activity change, negative = inhibition read?
Answer: inactive

Question: CCCCC[C@H](O)CCCC(=O)O was tested. Which activity change, negative = inhibition did it give?
Answer: inactive

Question: How did the activity change, negative = inhibition turn out when COc1ccc(-c2cc(C(F)(F)F)nc(SCCC(=O)NCc3ccco3)n2)cc1 was run?
Answer: inactive

Question: With CCn1cc(C(=O)NCC2COc3ccccc3O2)c2cc(OC)c(OC)cc2c1=O (stereo unspecified) as the molecule, how does the activity change, negative = inhibition read?
Answer: inactive

Question: CC(=O)NC(C(=O)NCC(N)=O)C(C)C (stereo unspecified) (Ac-[ξV]-Gly-NH2) was tested. Which activity change, negative = inhibition did it give?
Answer: inactive

Question: With CN1CCCC1CCO[C@@](C)(c1ccccc1)c1ccc(Cl)cc1 (stereo partly specified) as the molecule, how does the activity change, negative = inhibition read?
Answer: inactive

Question: How did the activity change, negative = inhibition turn out when Nc1ccccc1N was run?
Answer: inactive

Question: For COC(=O)[C@@H]1C[C@H]2CC[C@H](O)C[C@H]2N1Cc1ccc(N2CCN(C)CC2)cc1, which activity change, negative = inhibition is on record?
Answer: inactive

Question: With O=C(O)c1cccc(S(=O)(=O)NCCO)c1 as the molecule, how does the activity change, negative = inhibition read?
Answer: 1.54% [at 15.4 µM] (inactive)

Question: For CCCN1[C@H](C(=O)OC)C[C@@]2(O)[C@@H](O)[C@@H](O)[C@@H](O)C[C@@H]12, which activity change, negative = inhibition is on record?
Answer: inactive

Question: Which activity change, negative = inhibition does the source give for CCOC(=O)c1sc(NC(=S)n2cc(C)cn2)c(C(=O)OCC)c1C here?
Answer: inactive

Question: How did the activity change, negative = inhibition turn out when CCc1nc(C)cn1S(=O)(=O)c1cc(OC)c(C)cc1C was run?
Answer: inactive

Question: How did the activity change, negative = inhibition turn out when COc1ccc(CN2C(=O)CN=C2Nc2ccc(C)cc2C)cc1 was run?
Answer: inactive

Question: Which activity change, negative = inhibition does the source give for COc1ccc2c(c1OC)C(=O)N(c1ncn[nH]1)C2 here?
Answer: inactive

Question: For C=CCn1c(COc2ccccc2)nnc1SCC(=O)NCC(=O)OCC, which activity change, negative = inhibition is on record?
Answer: inactive

Question: Which activity change, negative = inhibition does the source give for Clc1ccc(C2[C@H]3CN(CC4CCCCC4)[C@H](c4ccccc4)C34CC2(c2cccnc2)C4)cn1 (stereo partly specified) here?
Answer: inactive

Question: With COCC(=O)N1CCC2(CCCN(c3ccccc3)C2)CC1 as the molecule, how does the activity change, negative = inhibition read?
Answer: inactive

Question: Which activity change, negative = inhibition does the source give for Cc1cccc(Cn2c(SCCO)nc3c2c(=O)n(C)c(=O)n3C)c1 here?
Answer: inactive

Question: Which activity change, negative = inhibition does the source give for CS(=O)(=O)N(CC(=O)N1CCOCC1)c1ccc2c3c(cccc13)CC2 here?
Answer: inactive

Question: With Cc1cc(C)nc(SCc2nnc(SCC(=O)Nc3ncc(C)s3)n2Cc2ccco2)n1 as the molecule, how does the activity change, negative = inhibition read?
Answer: inactive

Question: With CCOc1ccc(CNC(=O)C2CC(=O)N(C3CCCC3)C2)cc1OC (stereo unspecified) as the molecule, how does the activity change, negative = inhibition read?
Answer: inactive

Question: Which activity change, negative = inhibition does the source give for O=C(Nc1cccc(F)c1)c1ccc(S(=O)(=O)N2CCCC2)cc1 here?
Answer: inactive

Question: How did the activity change, negative = inhibition turn out when COc1ccc(-c2cc(C(F)(F)F)n3nc(C(=O)N4CCOCC4)c(Cl)c3n2)cc1 was run?
Answer: inactive

Question: With O=C(OCC(O)C(O)COC(=O)c1ccccc1)c1ccccc1 (stereo unspecified) as the molecule, how does the activity change, negative = inhibition read?
Answer: inactive

Question: For O=C(c1cnn2ccccc12)N1CCc2ccccc21, which activity change, negative = inhibition is on record?
Answer: inactive

Question: Which activity change, negative = inhibition does the source give for CCCNS(=O)(=O)c1ccc2c(c1)CCCN2C(C)=O here?
Answer: inactive

Question: With CC1Cc2ccccc2N1C(=O)Cn1cnc2ccccc2c1=O (stereo unspecified) as the molecule, how does the activity change, negative = inhibition read?
Answer: inactive

Question: How did the activity change, negative = inhibition turn out when COC(=O)COc1ccc(S(=O)(=O)Nc2ccc(NC(C)=O)cc2)cc1 was run?
Answer: inactive

Question: How did the activity change, negative = inhibition turn out when O=C1CCC(C(=O)Nc2ccc(OC(F)F)cc2)N1 (stereo unspecified) was run?
Answer: inactive

Question: For CCOC(=O)N1CCN(C(=O)c2cc3c(-c4ccc(Cl)cc4)nn(C)c3s2)CC1, which activity change, negative = inhibition is on record?
Answer: inactive

Question: How did the activity change, negative = inhibition turn out when O=C1c2cccnc2C(=O)N1Cc1cccs1 was run?
Answer: inactive

Question: Nc1nc(N)c2[nH]c(CNc3ccc(C(=O)O)cc3)nc2n1 was tested. Which activity change, negative = inhibition did it give?
Answer: 1.19% [at 15.4 µM] (inactive)

Question: How did the activity change, negative = inhibition turn out when O=C(O)[C@@H]1[C@@H](C(=O)O)[C@]23C[C@@]2(C(=O)O)[C@]2(C(=O)O)CCC3=C3CCCC312 was run?
Answer: 1.09% [at 15.4 µM] (inactive)

Question: For CC(=O)Nc1ccc(S(=O)(=O)N2CCN(CCCOc3cc(C)ccc3C)CC2)cc1, which activity change, negative = inhibition is on record?
Answer: inactive

Question: O=C(CSc1nc2[nH]ncc2c(=O)n1-c1ccccc1)N1CCCc2ccccc21 was tested. Which activity change, negative = inhibition did it give?
Answer: inactive

Question: How did the activity change, negative = inhibition turn out when CC(C)CNC(=O)C1CCCN(S(=O)(=O)c2ccc(-n3cnnn3)cc2)C1 (stereo unspecified) was run?
Answer: inactive

Question: For Cn1c(N)c(C(=O)COC(=O)c2cc(C(F)(F)F)nc3c(C(F)(F)F)cccc23)c(=O)n(C)c1=O, which activity change, negative = inhibition is on record?
Answer: inactive

Question: How did the activity change, negative = inhibition turn out when CCCC1CC(C)(C(=O)Cn2[nH]c(=O)ccc2=O)OC1=O (stereo unspecified) was run?
Answer: inactive

Question: Which activity change, negative = inhibition does the source give for C[C@@H]1O[C@@H](OC[C@H]2O[C@@H](Oc3c(-c4cccc(O)c4O)oc4cc(O)cc(O)c4c3=O)[C@H](O)[C@@H](O)[C@@H]2O)[C@H](O)[C@H](O)[C@H]1O here?
Answer: inactive

Question: How did the activity change, negative = inhibition turn out when CCOC(=O)C1CCCCN1Cc1ccc(OC)c(OC)c1OC (stereo unspecified) was run?
Answer: inactive

Question: Which activity change, negative = inhibition does the source give for O=C(Nc1c(-c2ccccc2)nc2c(Br)cc(Br)cn12)c1ccco1 here?
Answer: inactive

Question: For Cc1ccc(S(=O)(=O)N2CCN(C(=O)CCC(=O)NC3CCCc4ccccc43)CC2)cc1 (stereo unspecified), which activity change, negative = inhibition is on record?
Answer: inactive

Question: Which activity change, negative = inhibition does the source give for C[C@@H]1C[C@H]2[C@@H]3C[C@H](F)C4=CC(=O)C=C[C@@]4(C)[C@]3(F)[C@H](O)C[C@]2(C)[C@@]1(O)C(=O)CO here?
Answer: inactive

Question: With Cc1oc(CC(C)C)c(CN2CCCC2)c1C(=O)O as the molecule, how does the activity change, negative = inhibition read?
Answer: inactive

Question: Fc1ccc(OCc2nn3c(Cn4nnc5ccccc54)nnc3s2)cc1 was tested. Which activity change, negative = inhibition did it give?
Answer: inactive

Question: How did the activity change, negative = inhibition turn out when COc1ccc(OC)c(NC(=O)CCN2CCC(C)CC2)c1 was run?
Answer: inactive

Question: COC(=O)c1c(-c2ccc(C)cc2)csc1N was tested. Which activity change, negative = inhibition did it give?
Answer: inactive

Question: How did the activity change, negative = inhibition turn out when O=C(OC(C(=O)NC1CCCC1)c1ccc(F)cc1)c1ccno1 (stereo unspecified) was run?
Answer: inactive

Question: CCOc1ccccc1NC(=O)CCc1ccc(C)o1 was tested. Which activity change, negative = inhibition did it give?
Answer: inactive

Question: Which activity change, negative = inhibition does the source give for Cc1c(C(=O)OCC(=O)N(CCC#N)c2ccccc2)oc2c1ccc1ccccc12 here?
Answer: inactive

Question: With O=C1c2cccnc2C(Nc2ccc(S(=O)(=O)N3CCCCCC3)cc2)N1Cc1ccccc1 (stereo unspecified) as the molecule, how does the activity change, negative = inhibition read?
Answer: inactive

Question: With Cc1cc(C)n(C(=O)c2ccc(S(=O)(=O)N3CCCC3)cc2)n1 as the molecule, how does the activity change, negative = inhibition read?
Answer: inactive

Question: For Cn1c(SCc2nc3ccccc3s2)nnc1-c1ccc2c(c1)OCO2, which activity change, negative = inhibition is on record?
Answer: inactive

Question: How did the activity change, negative = inhibition turn out when COC(=O)[C@@H]1C[C@@]2(O)[C@H](O)[C@H](O)[C@H](O)C[C@H]2N1Cc1ccc(C(C)(C)C)cc1 was run?
Answer: inactive

Question: Which activity change, negative = inhibition does the source give for CC1=C(C(=O)OCc2ccccc2)C(c2ccco2)n2ncnc2N1 (stereo unspecified) here?
Answer: inactive

Question: CCOC(=O)N1CCC(NC(=O)C(C)n2c3ccccc3c3cnn(C)c(=O)c32)CC1 (stereo unspecified) was tested. Which activity change, negative = inhibition did it give?
Answer: inactive

Question: C=CCNc1nnc(C)c2ccccc12 was tested. Which activity change, negative = inhibition did it give?
Answer: inactive

Question: For COc1cccc(N(CC(=O)Nc2cccc(F)c2)S(C)(=O)=O)c1, which activity change, negative = inhibition is on record?
Answer: inactive

Question: How did the activity change, negative = inhibition turn out when Cc1cnc(CNc2ncncc2-c2ccccc2Cl)cn1 was run?
Answer: inactive

Question: How did the activity change, negative = inhibition turn out when O=C(Cn1nc(C(F)(F)F)c2c1CCC2)NCc1ccc(F)cc1 was run?
Answer: inactive

Question: How did the activity change, negative = inhibition turn out when O=C1CC(N2CCN(C(c3ccccc3)c3ccccc3)CC2)C(=O)N1 (stereo unspecified) was run?
Answer: inactive

Question: How did the activity change, negative = inhibition turn out when CCOC(=O)c1cccc(NC(=O)CCc2c(C)nc3ncnn3c2C)c1 was run?
Answer: inactive

Question: With C/C(=C\c1ccco1)C1Nc2cccc3cccc(c23)N1 as the molecule, how does the activity change, negative = inhibition read?
Answer: inactive

Question: Which activity change, negative = inhibition does the source give for Brc1ccc(OCCn2ccnc2)cc1 here?
Answer: inactive

Question: For O=C(Cl)c1ccccc1[N+](=O)[O-], which activity change, negative = inhibition is on record?
Answer: inactive
